Drawing on PubChem BioAssay (NCI), this text covers growth for 8 molecules.

The structures appear in SMILES notation. About 83,000 compounds went through this panel and 20% of them were active in at least one assay; those are over-represented in the sample as a whole.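 A percent growth of 40 corresponds to 60% growth inhibition; 0 means no net growth; -100 means all cells died. Active threshold: below 10.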 Values without a mark were called inactive. Activity calls are given as the source filed them.

What all share (test): NCI-60 one-dose screen, 48 h (100 = growth as untreated, 0 = no growth, -100 = all killed)
Holding throughout (settings): 10 µM unless noted

The subject of experiment [1] is EKVX NSCLC.
Experiment [2] deals with UO-31 renal.
The subject of experiment [3] is TK-10 renal.
For experiment [4], the system named is ACHN renal.
Experiment [5] concerns CAKI-1 renal.
For experiment [6], the system named is A498 renal.
Experiment [7] deals with CCRF-CEM leukemia.
Experiment [8] deals with MOLT-4 leukemia.
Experiment [9] has as its system SR leukemia.
The test system of experiment [10] is RPMI-8226 leukemia.
Experiment [11] deals with OVCAR-8 ovarian.
The subject of experiment [12] is OVCAR-5 ovarian.
Experiment [13] has as its system OVCAR-4 ovarian.
Experiment [14] relates to SK-OV-3 ovarian.
The test system of experiment [15] is IGROV1 ovarian.
Experiment [16] has as its system OVCAR-3 ovarian.
For experiment [17], the system named is HS 578T breast.
For experiment [18], the system named is NCI/ADR-RES ovarian.
In experiment [19] the test system is SN12C renal.

Take `CN(C)c1ccc(/C=C/c2c(F)cccc2F)cc1`: the growth in [1] was 76.2%; in experiment [2] it was 55.6%; in experiment [3], 109%; in experiment [4] it was 92.7%; in experiment [5] it was 94.6%; in experiment [6], 77.2%. The growth in [7] was 101%; in experiment [8] it was 97.4%; in [9], 93.7%; in experiment [10], 95.8%; in [11], 99.7%; in experiment [12] it was 104%. For the same molecule, the growth in experiment [13] was 90.3%; in experiment [14], 89.3%; in experiment [15], 59.7%; in experiment [16] it was 98%; in experiment [17], 89.9%; in experiment [18] it was 92.6%.
On to `CCNCCNc1cc(-c2ccc(C#N)cc2)c(C#N)c2nc3ccccc3n12`, for which the growth in experiment [1] was 76%; in experiment [19], 59.3%; in experiment [2], -21.3% (active); in experiment [3] it was 82.3%; in experiment [4] it was 3.09% (active); in experiment [5], 57.4%. Further, the growth is 60.7% in [6]; 51.2% in [8]; -1.04% (active) in [9]; 51.6% in [10]; 38.7% in experiment [11]; 75.6% in experiment [12]. Further, the growth is -34% (active) in experiment [13]; 87.4% in [14]; 47.7% in [15]; -47.7% (active) in experiment [16]; 25.2% in experiment [17]; 60.9% in experiment [18].
`COc1ccc(O)c(-c2cc(-c3ccccc3)c(C#N)c(=O)[nH]2)c1`: the growth was 104% in experiment [1]; 85.1% in [19]; 68.2% in experiment [2]; 88.2% in experiment [3]; 106% in experiment [4]; 95.1% in [5]. The growth in experiment [6] is 65.9%; in experiment [7], 91.7%; in experiment [8], 102%; in experiment [9], 89%; in experiment [10] it was 81.2%; in experiment [12], 124%. The growth is 97.4% in [13]; 92.6% in [14]; 98.8% in experiment [15]; 89.6% in experiment [17]; 97.3% in experiment [18].
Consider `CN1CCN(c2ccc(Nc3ncc(Cl)c(NC[C@@H]4CCCO4)n3)cc2)CC1`, for which the growth in experiment [1] was 39%; in experiment [19], 28.2%; in [2] it was -15.6% (active); in experiment [3], 23.6%; in experiment [5], 26.6%; in experiment [6], -25% (active). The growth in [7] is 28%; in experiment [8] it was 16.8%; in [9] it was -0.801% (active); in [10], 29.5%; in [11], 27.5%; in experiment [12] it was 18.1%. For the same molecule, the growth in [13] was 29.7%; in experiment [14] it was 28.6%; in experiment [15], 23.4%; in experiment [16], 42.8%; in [17] it was 6.95% (active); in [18] it was 31.3%.
With `CCOc1ccc2nc(-c3cccc(OCC(=O)NC(C)C)c3)nc(Nc3ccc(-c4cn[nH]c4)cc3)c2c1`, the growth was 9.24% (active) in [1]; 18.6% in experiment [19]; -13.3% (active) in experiment [2]; 47.4% in experiment [3]; 7.49% (active) in experiment [4]; 27.7% in [5]. For the same molecule, the growth is 46.7% in [6]; 20.4% in [7]; 5.6% (active) in experiment [8]; 0.178% (active) in experiment [9]; -18.4% (active) in experiment [10]; -22.7% (active) in experiment [11]. Also, the growth in [12] is 40.8%; in [13], -60.3% (active); in experiment [14] it was 68.4%; in [15], 20.9%; in experiment [17] it was -44.5% (active); in experiment [18], 14.3%.
As for `CN1CCN(CCCOc2ccc3nc(Nc4cc(Cl)cc(Cl)c4)ccc3c2)CC1`, the growth is -21.5% (active) in experiment [1]; -17.7% (active) in [19]; -87.6% (active) in [2]; -79.7% (active) in [3]; -98.8% (active) in experiment [4]; -32.6% (active) in [5]. For the same molecule, the growth in experiment [6] is -18.6% (active); in experiment [7] it was -52.5% (active); in experiment [8], -67.8% (active); in [9], -54.8% (active); in experiment [10] it was -35.1% (active); in experiment [12], -57.4% (active). Further, the growth in experiment [13] was -23.9% (active); in [14], -59% (active); in experiment [16], -80.5% (active); in experiment [17] it was -34.7% (active); in [18] it was -34.8% (active).
For the molecule `COc1ccc(-c2cncnc2N)cc1OC`, the growth in [19] was 109%; in experiment [2] it was 101%; in experiment [3] it was 111%; in [4] it was 104%; in [5], 101%; in experiment [6], 87.8%. Further, the growth in experiment [7] was 95.9%; in experiment [8], 105%; in experiment [9], 102%; in experiment [10] it was 96.8%; in experiment [11] it was 105%; in experiment [12], 110%. Also, the growth was 108% in [13]; -40.5% (active) in [14]; 111% in experiment [15]; 115% in experiment [16]; 107% in [17]; 105% in experiment [18].
As for `O=C1CSC(c2ccccc2Cl)N1c1nnc(Cn2cnnc2)o1` (stereo unspecified), the growth in [1] is 60.7%; in experiment [19] it was 82%; in [2], 66.4%; in [3], 91.1%; in experiment [4], 73.6%; in experiment [6], 75.5%. For the same molecule, the growth in experiment [7] was 43.4%; in [8], 20.2%; in experiment [9] it was -23.1% (active); in experiment [10] it was 55.1%; in experiment [12] it was 63%; in [13], 68.6%. For the same molecule, the growth is 49% in experiment [14]; 74.7% in [15]; 44.1% in [16]; 82.3% in experiment [17]; 8.38% (active) in experiment [18].
